Assay results from PubChem BioAssay AID1117264 (The Scripps Research Institute Molecular Screening Center, 2014).
The whole screen tested about 89,000 compounds, of which about 440 (0.49%) were called active.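 The calls were made as follows: active = inhibition above the mean inhibition across all screened compounds plus 3 SD (cut at about 11% in these data); inactive = the rest.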 The list comes from a sample in which actives are over-represented; it also holds similar structures and randomly drawn compounds.

Target: RNA-editing ligase 1, mitochondrial (Trypanosoma brucei brucei) (UniProt P86926)
Sequence (P86926 whole entry, looked up): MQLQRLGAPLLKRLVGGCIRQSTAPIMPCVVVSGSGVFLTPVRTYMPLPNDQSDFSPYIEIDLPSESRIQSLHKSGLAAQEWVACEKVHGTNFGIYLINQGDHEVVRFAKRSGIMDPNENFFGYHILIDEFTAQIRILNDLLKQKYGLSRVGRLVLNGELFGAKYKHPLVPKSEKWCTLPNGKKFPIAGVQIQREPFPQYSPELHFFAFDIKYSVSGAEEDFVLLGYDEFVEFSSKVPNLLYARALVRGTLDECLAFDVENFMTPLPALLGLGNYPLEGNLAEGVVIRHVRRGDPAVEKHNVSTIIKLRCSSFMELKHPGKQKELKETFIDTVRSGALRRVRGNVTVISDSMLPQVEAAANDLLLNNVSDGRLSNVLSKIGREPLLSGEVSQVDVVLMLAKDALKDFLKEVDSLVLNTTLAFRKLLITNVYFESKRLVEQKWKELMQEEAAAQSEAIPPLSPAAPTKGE
Assay: T. brucei editing ligase REL1 blockade – biochemical, FRET fluorescence, primary screen (AID 1117264);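 also: 0% = plate median of test wells and 100% = NSC42067 control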
Settings: TbREL1 RNA ligation, at 9.66 µM, stronger effect = higher value

Compound | inhibition
Cc1cccc(NC(=O)N2CC3CC(C2)c2cccc(=O)n2C3)c1 (stereo not given) | 3.86% (inactive)
COC(=O)C1=C(c2ccc(F)cc2OCc2ccccc2)C[C@@H]2CC[C@H]1N2C(=O)NCc1ccc(C(C)(C)C)cc1 | -1.57% (inactive)
COc1ccc(-c2nn(CCC#N)cc2C(=O)O)cc1 | -2.19% (inactive)
CSc1ccc(C(=O)C2CCCN(Cc3ccn[nH]3)C2)cc1 (stereo not given) | 0.96% (inactive)
O=c1[nH]c2ccccc2n1C1CCN(C(c2ccccc2)c2nnnn2Cc2ccccc2)CC1 (stereo not given) | 23.1% (active)
CCOP(=O)(OCC)C(NC(=O)NC)C(N)=O (stereo not given) | 2.84% (inactive)
CN1CCN(c2cc(N3CCNCC3)ccc2[N+](=O)[O-])CC1 | 13.9% (active)
CCC(=NCCc1ccccc1)c1c(O)n(C2CCCCC2)c(=O)[nH]c1=O | -0.24% (inactive)
COc1cccc(-c2nc3ccc(N4CCN(C)CC4)cc3[nH]2)c1 | 5.54% (inactive)
CCOC(=O)CNC(=O)N1Cc2cc(N3CCCCC3)ccc2-n2nncc2C1 | 2.4% (inactive)
COc1cc(C(=O)N2Cc3ccc(Br)cc3-n3nncc3C2)cc(OC)c1OC | 2.36% (inactive)
CC1CCCCN1Cc1cccnc1 (stereo not given) | 13.3% (active)
COC(=O)C1=C(c2ccccc2OCc2ccccc2)C[C@@H]2CC[C@H]1N2C(=O)NCc1ccc(OC)cc1 | -0.93% (inactive)
COc1ccc(-n2nnnc2C(c2cccc3ccccc23)N2CCC(n3c(=O)[nH]c4ccccc43)CC2)cc1 (stereo not given) | -2.29% (inactive)
CN1CCN(C(=S)SCC(=O)Nc2ccc(Cl)cc2C(=O)c2ccccc2)CC1 | 2.78% (inactive)
